We go through 31 molecules from PubChem BioAssay (EPA / NIEHS).

In assay [1] the target is Bile acid receptor (Homo sapiens) (UniProt Q96RI1). The assay can be described thus: ATG_FXR_TRANS: Attagene TRANS-FACTORIAL HepG2 Assay for Farnesoid X Receptor (FXR) (AID 2282979).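 Note: hits raise reporter mRNA above DMSO so AC50 marks FXR activation.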 The note with it: HepG2 Attagene TRANS FXR-GAL4 reporter transcription. Put shortly: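 Reporter transcripts from transfected HepG2 cells were measured 24 h after dosing, using RT-PCR with capillary electrophoresis of 6-FAM-labelled fragments. The read-out reflects activity of exogenous FXR-Gal4 chimera on GAL4-UAS units, with induction relative to DMSO.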
Chain of Bile acid receptor (Homo sapiens) (Q96RI1 whole entry, looked up, the tested form may be a part): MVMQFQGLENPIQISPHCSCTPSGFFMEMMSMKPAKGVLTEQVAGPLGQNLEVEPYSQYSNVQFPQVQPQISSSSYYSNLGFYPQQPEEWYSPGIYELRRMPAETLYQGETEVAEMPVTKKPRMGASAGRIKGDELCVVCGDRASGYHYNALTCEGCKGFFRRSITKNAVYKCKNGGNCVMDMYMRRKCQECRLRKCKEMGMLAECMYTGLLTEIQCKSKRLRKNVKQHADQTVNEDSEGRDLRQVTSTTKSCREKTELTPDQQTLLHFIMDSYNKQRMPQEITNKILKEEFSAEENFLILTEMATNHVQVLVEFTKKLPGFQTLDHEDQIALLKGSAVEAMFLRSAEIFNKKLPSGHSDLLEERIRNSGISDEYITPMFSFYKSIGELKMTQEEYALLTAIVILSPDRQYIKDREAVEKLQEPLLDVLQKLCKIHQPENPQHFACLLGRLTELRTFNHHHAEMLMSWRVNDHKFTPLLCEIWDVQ

Assay [2] is described as follows: ATG_M_32_TRANS: Attagene TRANS-FACTORIAL HepG2 Assay for M32 Transcription Factor (Internal Marker) (AID 2282984).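 Note: transcript level of a background control reporter unit measured by RT-PCR and capillary electrophoresis.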 The note with it: HepG2 Attagene TRANS M32 internal marker reporter. The method, boiled down: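 Fluorescence-detected mRNA induction, HepG2 liver cells, 24 h after dosing. Multiple GAL4-UAS reporter units introduced by transient transfection; background-control endpoint analysed for gain of signal against DMSO.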

Assay [3] deals with Nuclear receptor subfamily 4 group A member 2 (Homo sapiens) (UniProt P43354). As to the kind of experiment: ATG_NURR1_TRANS: Attagene TRANS-FACTORIAL HepG2 Assay for human Nuclear Receptor Related Protein 1 (NURR1) (AID 2282985). The note with it: HepG2 Attagene TRANS reporter, mRNA readout. The method, boiled down: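 Chimeric NR-Gal4 proteins were expressed in human HepG2 cells bearing GAL4-UAS reporter units, and induced reporter mRNA was quantified 24 h post-dosing by RT-PCR and capillary electrophoresis.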
Chain of Nuclear receptor subfamily 4 group A member 2 (Homo sapiens) (P43354 whole entry, looked up, the tested form may be a part): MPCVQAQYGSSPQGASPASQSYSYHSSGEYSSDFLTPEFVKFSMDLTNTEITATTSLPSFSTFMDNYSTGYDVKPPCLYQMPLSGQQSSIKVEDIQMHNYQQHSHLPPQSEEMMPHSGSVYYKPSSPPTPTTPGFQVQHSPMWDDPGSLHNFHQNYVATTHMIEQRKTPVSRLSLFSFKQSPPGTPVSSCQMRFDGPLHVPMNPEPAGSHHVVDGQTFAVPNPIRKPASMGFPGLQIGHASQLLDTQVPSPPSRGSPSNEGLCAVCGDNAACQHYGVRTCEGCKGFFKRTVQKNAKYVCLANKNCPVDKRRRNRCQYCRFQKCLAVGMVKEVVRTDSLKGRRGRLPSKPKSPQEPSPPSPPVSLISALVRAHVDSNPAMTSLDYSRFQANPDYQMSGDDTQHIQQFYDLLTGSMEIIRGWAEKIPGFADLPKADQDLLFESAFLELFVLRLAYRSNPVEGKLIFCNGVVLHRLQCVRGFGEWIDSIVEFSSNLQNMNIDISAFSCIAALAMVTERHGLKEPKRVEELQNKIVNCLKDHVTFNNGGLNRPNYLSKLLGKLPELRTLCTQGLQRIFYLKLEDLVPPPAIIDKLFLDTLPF

The target of assay [4] is Transcriptional activator Myb (Homo sapiens) (UniProt P10242). As to the kind of experiment: ATG_Myb_CIS: Attagene CIS-FACTORIAL HepG2 Assay for human Myeloblastosis (Myb) Proto-Oncogene Transcription Factor (AID 2282986; active = hit-call score of the fitted dose curve at least 0.9, where 1 is the maximum; inactive = score below 0.9). The note with it: HepG2 Attagene CIS-FACTORIAL Myb reporter transcription; actives raise or lower the signal. Put shortly:
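Steps: transfect HepG2 with cis-regulated reporter units; dose with chemical for 24 h; isolate RNA, reverse-transcribe, PCR-amplify and FAM-label reporter sequences; digest with HpaI; resolve by capillary electrophoresis. Activity fitted in both directions relative to DMSO.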

The target in assay [5] is Nuclear respiratory factor 1 (Homo sapiens) (UniProt Q16656). The assay can be described thus: ATG_NRF1_CIS: Attagene CIS-FACTORIAL HepG2 Assay for human Nuclear Respiratory Factor 1 (NRF1) Orphan Gene (AID 2282987; active = hit-call score of the fitted dose curve at least 0.9, where 1 is the maximum; inactive = score below 0.9). The note with it: HepG2 NRF1 cis-element reporter, Attagene multiplex; actives raise or lower the signal. Put shortly: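 Fluorescence intensity of labelled reporter cDNA fragments, resolved by capillary electrophoresis, served as readout for NRF1 cis-element activity. Transiently transfected HepG2 cells were dosed for 24 hours; activity in either direction was fitted against DMSO negative control.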
Chain of Nuclear respiratory factor 1 (Homo sapiens) (Q16656 whole entry, looked up, the tested form may be a part): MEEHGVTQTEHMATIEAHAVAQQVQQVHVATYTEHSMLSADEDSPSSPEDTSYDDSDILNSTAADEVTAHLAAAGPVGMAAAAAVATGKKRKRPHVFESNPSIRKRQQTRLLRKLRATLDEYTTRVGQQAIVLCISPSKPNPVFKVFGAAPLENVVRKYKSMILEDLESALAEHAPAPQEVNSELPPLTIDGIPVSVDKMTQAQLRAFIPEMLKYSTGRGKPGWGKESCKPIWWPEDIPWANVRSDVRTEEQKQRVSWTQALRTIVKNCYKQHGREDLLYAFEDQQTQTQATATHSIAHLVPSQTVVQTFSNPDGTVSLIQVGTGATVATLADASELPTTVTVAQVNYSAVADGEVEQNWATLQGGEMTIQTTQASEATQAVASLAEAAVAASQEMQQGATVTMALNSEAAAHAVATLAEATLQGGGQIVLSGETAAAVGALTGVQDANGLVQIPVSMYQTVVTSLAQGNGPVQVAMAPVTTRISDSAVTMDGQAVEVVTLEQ

Assay [6] can be described thus: ATG_M_06_TRANS: Attagene TRANS-FACTORIAL HepG2 Assay for M06 Transcription Factor (Internal Marker) (AID 2282983).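 Note: reporter transcript level by RT-PCR then capillary electrophoresis fluorescence.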 The note with it: HepG2 Attagene TRANS M06 internal marker reporter. The method, boiled down:
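Background-control reporter readout: after 24 h chemical exposure of transiently transfected HepG2 (GAL4-UAS reporter units), mRNA quantified by RT-PCR with fluorescent labeling and capillary electrophoresis. Gain-of-signal fitting against DMSO baseline.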

Assay [7] concerns the target Oxysterols receptor LXR-alpha (Homo sapiens) (UniProt Q13133). As to the kind of experiment: ATG_LXRa_TRANS: Attagene TRANS-FACTORIAL HepG2 Assay for human Liver X Receptor alpha (LXRa) (AID 2282980). The note with it: HepG2 Attagene TRANS reporter, LXRa transactivation. The method, boiled down:
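Chemical-induced reporter mRNA measured by RT-PCR with fluorescent labelling and capillary electrophoresis after 24 h dosing of transiently transfected HepG2 cells expressing exogenous NR-Gal4 chimeras; increases scored against DMSO baseline.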

Assay [8] deals with Oxysterols receptor LXR-beta (Homo sapiens) (UniProt P55055). As to the kind of experiment: ATG_LXRb_TRANS: Attagene TRANS-FACTORIAL HepG2 Assay for human Liver X Receptor beta (LXRb) (AID 2282981). The note with it: HepG2 Attagene TRANS GAL4-LXRb reporter, mRNA. Put shortly: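 Liver-derived HepG2 cells transfected with Gal4-responsive reporters were dosed for 24 h. Activation was scored as rise in reporter mRNA, by RT-PCR and capillary electrophoresis, above DMSO baseline.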
Chain of Oxysterols receptor LXR-beta (Homo sapiens) (P55055 whole entry, looked up, the tested form may be a part): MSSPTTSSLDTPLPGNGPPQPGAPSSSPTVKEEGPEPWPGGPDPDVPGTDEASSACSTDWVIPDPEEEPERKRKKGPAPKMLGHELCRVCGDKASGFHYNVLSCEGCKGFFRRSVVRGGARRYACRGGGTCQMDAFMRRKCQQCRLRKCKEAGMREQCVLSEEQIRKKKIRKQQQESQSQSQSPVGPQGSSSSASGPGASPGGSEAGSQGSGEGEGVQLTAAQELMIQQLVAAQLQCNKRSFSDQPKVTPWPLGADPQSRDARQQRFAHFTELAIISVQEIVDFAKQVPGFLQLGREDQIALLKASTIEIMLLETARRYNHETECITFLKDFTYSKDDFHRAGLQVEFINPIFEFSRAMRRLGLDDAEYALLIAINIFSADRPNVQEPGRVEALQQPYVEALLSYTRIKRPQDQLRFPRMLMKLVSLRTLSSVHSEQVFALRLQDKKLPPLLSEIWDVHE

The target of assay [9] is Hepatocyte nuclear factor 4-alpha (Homo sapiens) (UniProt P41235). As to the kind of experiment: ATG_HNF4a_TRANS: Attagene TRANS-FACTORIAL HepG2 Assay for human Hepatocyte Nuclear Factor 4 alpha (HNF4a) (AID 2282982). The note with it: HepG2 HNF4a transactivation reporter, mRNA readout. The method, boiled down:
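Using HepG2 liver cells transfected with GAL4-UAS reporter units, chemical-induced mRNA increases were assessed after 24 hours. Fluorescent RT-PCR fragments were separated by capillary electrophoresis and compared with DMSO negative controls.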

Results filed as inconclusive are left out. Activity calls are given as the source filed them. Rule for the calls, unless noted: active = hit-call score of the fitted dose curve at least 0.9, where 1 is the maximum; inconclusive = response in the unintended direction; inactive = score below 0.9.

Chain of Hepatocyte nuclear factor 4-alpha (Homo sapiens) (P41235 whole entry, looked up, the tested form may be a part): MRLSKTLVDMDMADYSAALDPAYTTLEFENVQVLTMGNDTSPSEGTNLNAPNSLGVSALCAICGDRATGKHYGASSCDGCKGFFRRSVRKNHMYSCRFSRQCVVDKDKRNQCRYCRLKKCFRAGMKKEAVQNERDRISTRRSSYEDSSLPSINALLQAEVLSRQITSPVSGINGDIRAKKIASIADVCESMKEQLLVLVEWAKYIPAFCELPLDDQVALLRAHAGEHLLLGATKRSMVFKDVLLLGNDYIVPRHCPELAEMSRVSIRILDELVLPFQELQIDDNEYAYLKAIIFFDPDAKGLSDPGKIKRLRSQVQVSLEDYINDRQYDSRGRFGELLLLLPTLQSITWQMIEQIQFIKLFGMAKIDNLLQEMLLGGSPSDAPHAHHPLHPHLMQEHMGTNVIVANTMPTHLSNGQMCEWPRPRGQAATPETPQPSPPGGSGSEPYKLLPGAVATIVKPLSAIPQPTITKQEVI
Chain of Transcriptional activator Myb (Homo sapiens) (P10242 whole entry, looked up): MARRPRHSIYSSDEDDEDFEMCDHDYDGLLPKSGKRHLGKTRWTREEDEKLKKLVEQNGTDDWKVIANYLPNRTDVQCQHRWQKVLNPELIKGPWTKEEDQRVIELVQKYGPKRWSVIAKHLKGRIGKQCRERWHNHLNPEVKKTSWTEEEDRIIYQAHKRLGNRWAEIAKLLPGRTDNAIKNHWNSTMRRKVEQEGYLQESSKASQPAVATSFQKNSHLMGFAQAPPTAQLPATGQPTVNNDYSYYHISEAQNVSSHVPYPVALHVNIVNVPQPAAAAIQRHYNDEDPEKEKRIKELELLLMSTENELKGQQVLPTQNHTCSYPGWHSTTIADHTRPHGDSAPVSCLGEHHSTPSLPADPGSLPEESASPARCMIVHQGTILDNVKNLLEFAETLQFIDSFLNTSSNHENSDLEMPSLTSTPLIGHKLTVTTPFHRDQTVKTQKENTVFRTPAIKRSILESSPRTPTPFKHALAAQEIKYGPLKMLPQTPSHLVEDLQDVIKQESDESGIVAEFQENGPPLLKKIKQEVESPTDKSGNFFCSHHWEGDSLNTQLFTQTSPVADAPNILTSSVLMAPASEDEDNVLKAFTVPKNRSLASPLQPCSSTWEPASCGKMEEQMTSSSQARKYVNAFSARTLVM
Chain of Oxysterols receptor LXR-alpha (Homo sapiens) (Q13133 whole entry, looked up, the tested form may be a part): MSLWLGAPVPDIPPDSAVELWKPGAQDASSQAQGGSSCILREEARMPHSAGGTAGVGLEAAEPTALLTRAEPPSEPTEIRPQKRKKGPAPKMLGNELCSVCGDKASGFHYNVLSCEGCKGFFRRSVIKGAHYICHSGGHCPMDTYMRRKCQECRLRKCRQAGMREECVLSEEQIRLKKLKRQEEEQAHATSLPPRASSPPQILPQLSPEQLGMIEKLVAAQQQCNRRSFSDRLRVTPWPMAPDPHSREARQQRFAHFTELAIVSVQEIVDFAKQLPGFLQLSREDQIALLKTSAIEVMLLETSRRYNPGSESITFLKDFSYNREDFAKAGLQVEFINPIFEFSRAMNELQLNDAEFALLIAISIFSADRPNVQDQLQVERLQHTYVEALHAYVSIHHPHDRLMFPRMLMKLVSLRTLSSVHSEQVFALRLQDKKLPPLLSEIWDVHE

As to `CC(C)c1ccc2c(C(C)C)cc(C(C)C)c(S(=O)(=O)O)c2c1`, the outcome in assay [1], in assay [2], in [4] and in assay [5] was inactive. Moreover, the AC50 (usually the concentration at which the activity in the assay is half-maximal) in [3] was 48 µM (active).

With `COC(=O)c1sccc1S(N)(=O)=O`, the result in [1], in assay [6], in [2], in assay [4] and in assay [5] was inactive.

As to `c1cc(N(CC2CO2)CC2CO2)ccc1OCC1CO1` (stereo not given), the molecule was called inactive in assay [1], in [7], in [8], in [6], in assay [4] and in assay [5].

In the case of `CCOC(=O)N1CCC(=C2c3ccc(Cl)cc3CCc3cccnc32)CC1`, the call in assay [1], in assay [2], in assay [4] and in assay [5] was inactive. In [3], the AC50 was 15.6 µM (active).

In the case of `C=CCCCCCCCCC(=O)OCCCC`, the outcome in [1], in [8], in [9], in assay [2], in [3] and in assay [4] was inactive. Besides, in assay [5], the molecule was classed as inactive.

With `C/C=C\C/C=C/CCCCCCCCOC(C)=O`, the result in assay [1], in assay [6], in assay [2], in assay [3], in assay [4] and in assay [5] was inactive.

Consider `CC[C@H]1OC(=O)[C@H](C)[C@@H](O[C@H]2C[C@@](C)(OC)[C@@H](O)[C@H](C)O2)[C@H](C)[C@@H](O[C@@H]2O[C@H](C)C[C@H](N(C)C)[C@H]2O)[C@](C)(O)C[C@@H](C)C(=NOCOCCOC)[C@H](C)[C@@H](O)[C@]1(C)O`, for which the call in [1], in [8], in [9], in assay [3], in assay [4] and in assay [5] was inactive.

With `COc1ccc([C@@H]2CC(=O)c3c(O)cc(O[C@@H]4O[C@H](CO[C@@H]5O[C@@H](C)[C@H](O)[C@@H](O)[C@H]5O)[C@@H](O)[C@H](O)[C@H]4O)cc3O2)cc1OC`, the call in assay [1], in [6], in [4] and in assay [5] was inactive.

With `O=C1OC(=O)c2cc(Oc3ccc4c(c3)C(=O)OC4=O)ccc21`, the result in assay [1], in assay [8], in assay [6], in assay [4] and in assay [5] was inactive.

As to `COC(=O)c1ccccc1OC`, the outcome in assay [1], in assay [6], in assay [3], in [4] and in assay [5] was inactive.

Take `Cn1c(=O)[nH]c2ncn(C)c2c1=O`: the call in [1], in [8], in assay [6], in [2], in [4] and in assay [5] was inactive.

Regarding `O=c1n(CCO)c(=O)n(CCO)c(=O)n1CCO`, the molecule was classed as inactive in assay [1], in [7], in assay [9], in assay [2], in [4] and in assay [5].

In the case of `CC/C=C\C/C=C\C/C=C\CCCCCCCC(=O)O`, the call in [1], in [7], in [8], in assay [6], in assay [2] and in assay [4] was inactive. Moreover, the molecule was called inactive in [5].

As to `CC(=O)OCc1ccco1`, the result in assay [7], in assay [9], in assay [6], in assay [2], in assay [4] and in [5] was inactive.

Consider `CCCCCC(C)O` (stereo not given), for which the outcome in assay [7], in assay [8], in assay [9], in [4] and in assay [5] was inactive.

For `O=C(O)C(c1ccc(Cl)cc1)c1ccc(Cl)cc1`, the result in assay [7], in assay [9], in assay [4] and in assay [5] was inactive.

With `CCO[Si](CCCN=C=O)(OCC)OCC`, the molecule was called inactive in assay [7], in assay [8], in assay [9], in [6], in assay [2] and in assay [4]. Further, the call in [5] was inactive.

`CCCOCCOCCOCCO`: the molecule was called inactive in assay [7], in assay [8], in [4] and in [5].

With `O=C(Nc1ccccc1SSc1ccccc1NC(=O)c1ccccc1)c1ccccc1`, the result in [7], in assay [8], in assay [9], in [2], in assay [3] and in assay [4] was inactive. In [5], the molecule was called inactive.

With `CCCCCCCCCCOS(=O)(=O)O`, the call in [1], in [4] and in [5] was inactive.

`CCN(Cc1cccc(S(=O)(=O)O)c1)c1ccc(C(=C2C=CC(=[N+](CC)Cc3cccc(S(=O)(=O)[O-])c3)C=C2)c2ccccc2)cc1`: the outcome in assay [7], in [8], in assay [6], in assay [2], in [3] and in [4] was inactive. In addition, the outcome in [5] was inactive.

Turning to `CC(C)(C)c1ccc(-c2ccc(C(C)(C)C)cc2)cc1`, the result in [7], in assay [8], in [9], in assay [6], in assay [2] and in [4] was inactive. For the same molecule, the outcome in [5] was inactive.

Consider `OCCc1ccncc1`, for which the outcome in assay [7], in assay [9], in [4] and in [5] was inactive.

As to `CCc1ccc2c(c1)C(=O)c1ccccc1C2=O`, the molecule was classed as inactive in assay [7], in [8], in assay [3], in assay [4] and in assay [5].

On to `CCCc1ccc(OC)cc1`, for which the outcome in assay [7], in assay [2], in [4] and in assay [5] was inactive.

For the molecule `O=C1C(N(CO)C(=O)NCO)N(CO)C(=O)N1CO` (stereo not given), the outcome in assay [7], in [9], in [2], in assay [3] and in assay [5] was inactive.

Regarding `C1CN(SSN2CCOCC2)CCO1`, the call in [7], in assay [9], in assay [2] and in assay [5] was inactive.

For `Nc1ccc(N)c(Cl)c1`, the molecule was called inactive in assay [1], in assay [3] and in [5].

With `N[C@H]1C(O)O[C@H](CO)[C@H](O)[C@@H]1O` (stereo not given in full), the call in assay [7], in [8], in [6], in assay [4] and in assay [5] was inactive.

In the case of `Cc1cc(C)c(C)c(O)c1`, the call in assay [7], in assay [8], in assay [6], in assay [2], in assay [3] and in [4] was inactive. For the same molecule, the result in assay [5] was inactive.

As to `C=C[Si](OC(C)=O)(OC(C)=O)OC(C)=O`, the molecule was classed as inactive in assay [7], in assay [8], in [2], in assay [4] and in assay [5].
